Test results from PubChem BioAssay AID1159580 (chemical genetic matrix, 2015).
Hit rate of the full screen: of about 5,500 compounds, about 2,000 (36%) were called active. Not shown: some 18% with an inconclusive outcome. Rule as the data show it: active = normalized growth mostly below about 0.91 (no sharp cut-off); inconclusive = no clear call, values can overlap the other calls; inactive = mostly above about 0.92. The list shows a part of the results.

Assay: chemical genetic growth profiling, strain panel (AID 1159580);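 also: tested at 20 µM; growth read once vehicle control cultures reached saturation at 30 °C; 1 = growth at the plate median or of vehicle wells; lower values mean less growth of the strain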
Details: S. cerevisiae deletion strains, growth OD

Measured: normalized growth

Cc1sc2ccccc2c1CC1=NCCN1
inactive: locus YAL040C, strain CLN3, hits give low values 0.972 | locus YCL061C, strain MRC1 (second series), hits give low values 0.993 | locus YDR150W, strain NUM1, hits give low values 0.995 | locus YER002W, strain NOP16, hits give low values 0.988 | locus YGR078C, strain PAC10, hits give low values 1 | locus YJR075W, strain HOC1, hits give low values 1.01 | locus YMR263W, strain SAP30, hits give low values 1 | locus YNL175C, strain NOP13, hits give low values 1.03 | locus YNL197C, strain WHI3, hits give low values 1 | locus YNL224C, strain SQS1, hits give low values 1 | locus YOR083W, strain WHI5 (second series), hits give low values 0.982 | locus YPL241C, strain CIN2, hits give low values 1
